From PubChem
JMJD2A Tudor = blocks the human JMJD2A Tudor domain. AlphaScreen JMJD2A-Tudor / H3K4me3 peptide binding. Potency, µM (highest dose often 114 µM), for the others: top-dose activity change, negative = inhibition, usual class: inhibitors. 4.4% of 390,000 active; also: % is scaled to controls: 0 for no effect and ±100 for the full control effect; nearly all actives have a fitted effect of over 50% in size
G9a inh = blocks human histone lysine methyltransferase G9a. Q96KQ7. G9a H3K9 monomethylation, AlphaScreen, 2 h. Potency, µM (doses to about 102 µM), without a hit: top-dose activity, negative = inhibition, most hits filed as inhibitors. 8.8% of 350,000 active. AID 504332; also: % is scaled to controls: 0 for no effect and ±100 for the full control effect; nearly all actives have a fitted effect of over 75% in size
Target sequence (Q96KQ7 913-1193 limits assumed): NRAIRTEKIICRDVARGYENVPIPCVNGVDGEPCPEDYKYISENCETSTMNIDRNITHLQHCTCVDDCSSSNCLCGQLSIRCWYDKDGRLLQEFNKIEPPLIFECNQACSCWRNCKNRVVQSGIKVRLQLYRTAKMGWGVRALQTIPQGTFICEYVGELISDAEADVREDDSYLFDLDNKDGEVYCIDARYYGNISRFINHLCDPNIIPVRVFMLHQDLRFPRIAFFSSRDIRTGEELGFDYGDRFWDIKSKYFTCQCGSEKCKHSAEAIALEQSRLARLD
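Chemiluminescent proximity detection of H3K9 monomethylation, read after 10 min bead incubation in the dark. Reaction: 20 nM G9a, 500 nM biotin-H3K9 peptide, 20 uM SAM cofactor, 2 h, room temperature, following 15 min enzyme-compound preincubation.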
L3MBTL1 inh = blocks human L3MBTL1; Q9Y468; AlphaScreen L3MBTL1–H3K9me1 peptide binding; Potency, µM (doses to about 57.1 µM), inactives show top-dose activity, negative = inhibition, most hits filed as inhibitors; 0.66% of 230,000 active; also: % is scaled to controls: 0 for no effect and ±100 for the full control effect; nearly all actives have a fitted effect of over 60% in size
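L3MBTL1 50 nM + b-AHA-H3(1-15)K9me1 75 nM, 30 min RT; compound added, 30 min RT; streptavidin donor/Ni-chelate acceptor beads 10 ug/mL each final, 30 min RT dark; AlphaScreen read.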
Sfp PPTase inh = Sfp phosphopantetheinyl transferase inhibition. AID 1490. 3.5% of 310,000 active. Biochemical Sfp PPTase activity, qHTS. Potency, µM, without a hit: largest response in the series, negative = inhibition, most hits filed as inhibitors. Q9F4F7;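 also: the enzyme is Sfp with the accession as filed and its product quenches rhodamine fluorescence; 0% = enzyme reaction without inhibitor and -100% = no enzyme wells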
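After 15 min at room temperature with compound, 15 nM Sfp received 5 uM rhodamine-CoA plus 12.5 uM BHQ-2-ybbR (50 mM Hepes pH 7.6, 10 mM MgCl2). Rate came from the fluorescence difference over 30 min, ex 525/em 598 nm.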
HP1b binding inh = inhibitors of HP1-beta chromodomain binding to methylated histone tails. Potency, µM (highest dose often 114 µM), for inactives: at the highest dose activity change, negative = inhibition, actives largely listed as inhibitors. 0.56% of 390,000 active. AID 540317. AlphaScreen HP1-beta / biotin-H3K9me3 peptide binding; also: nearly all actives have a fitted effect of over 70% in size
Target sequence (P83916 whole entry, looked up): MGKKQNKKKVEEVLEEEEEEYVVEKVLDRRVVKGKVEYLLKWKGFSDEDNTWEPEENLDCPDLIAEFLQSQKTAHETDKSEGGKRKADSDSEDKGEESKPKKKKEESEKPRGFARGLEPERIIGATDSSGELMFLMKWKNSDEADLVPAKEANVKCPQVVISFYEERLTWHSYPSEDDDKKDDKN
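AlphaScreen: HP1-beta (50 nM) preformed 30 min with biotin-H3(1-18)K9me3 peptide (50 nM) in PBS pH 7.4, 0.01% Tween-20. Compound added for 30 min at RT, then streptavidin donor/nickel chelate acceptor beads (10 ug/mL) for 30 min.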
BAZ2B block = inhibitors of human BAZ2B bromodomain. Q9UIF8. AlphaScreen BAZ2B-H3K14Ac peptide displacement. Potency, µM (highest dose often 114 µM), inactives show top-dose activity change, negative = inhibition, most hits filed as inhibitors. 4.4% of 360,000 active; also: % is scaled to controls: 0 for no effect and ±100 for the full control effect; nearly all actives have a fitted effect of over 60% in size
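In this displacement format the biotinylated H3(5-23) peptide acetylated at Lys14 serves as ligand at 50 nM, with BAZ2B at 50 nM in PBS pH 7.4 containing 0.01% Tween-20. Donor and acceptor beads are 10 ug/mL final.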
* = called active by the depositor; u = inconclusive; x = no result given; [ ] = dose if it differs, or a comment. Hits are enriched below; roughly 12% of the tested compounds scored in any of these assays. Calls follow the shape of the dose curve; as a rule, active = well fitted curve in the direction sought with a large enough effect; inconclusive = small, poorly fitted or top-dose-only effect, or another doubt; inactive = no such curve, though single readings can be large; an effect the other way counts as inactive or inconclusive. Potency is read from the fitted curve at half-maximal effect.

SMILES	JMJD2A Tudor	G9a inh	L3MBTL1 inh	Sfp PPTase inh	HP1b binding inh	BAZ2B block
COc1ccc(C2(CNC(=O)/C=C/c3ccco3)CCCC2)cc1OC	-25%	u	-10%	22µM*	11%	u
NC(=O)CC(NC(=O)Cc1ccc(Cl)cc1)c1ccc(NCCOc2ccccc2)c([N+](=O)[O-])c1 (stereo unspecified)	-27%	x	-13%	0%	17%	-37%
CCSc1cc(C2C(C(=O)OC)=C(C)NC3=C2C(=O)CCC3)c(C)o1 (stereo unspecified)	u	7.1µM*	-1%	-19%	u	u
COc1cccc(-c2nnc(SCC(N)=O)n2-c2ccc(Cl)cc2)c1	-11%	28µM*	-3%	5%	24%	-7%
O=C(COC(=O)c1cnccn1)c1ccc(Cl)cc1	6%	-5%	-25%	20%	49%	u
CSCC[C@H](NC(=O)[C@H](CC(C)C)NC(=O)CNC(=O)[C@H](Cc1ccccc1)N(C)C(=O)[C@H](Cc1ccccc1)NC(=O)[C@H](CC(=O)O)NC(=O)[C@@H](N)CC(=O)O)C(N)=O	x	x	x	20%	x	x
CCCn1c(N2CCN(C(=O)Nc3ccc(Cl)cc3)CC2)nc2ccccc21	100µM*	12%	2%	9%	21%	7%
OC(CN1CCC(Cc2ccccc2)CC1)C(F)(F)F (stereo unspecified)	-1%	-9%[0.501 µM]	x	8%	64%	2%
Cc1ccc(-c2nc(-c3cccnc3)sc2CC(=O)O)cc1	-5%	u	7%	17%	24%	-16%
CCOC(=O)c1sc2nc(CC(=O)OC)nc(NCc3ccco3)c2c1C	u	-5%[12.7 µM]	-13%	-15%	-19%	u
Cc1ccn(Cc2n[nH]c(=S)n2Cc2ccccc2)n1	8.9µM*	3.2µM*	x	11%	20%	0%
COc1ccc(N2CCN(C(=O)C3Cc4ccccc4CN3C(=O)c3ccco3)CC2)cc1 (stereo unspecified)	-22%	u	-3%	x	12%	-31%
COc1ccc(C2NC(=O)NC3=C2C(=O)CCC3)cc1 (stereo unspecified)	-11%	-12%	3%	13%	12%	-4%
CC1CCN(CCCn2c(=S)[nH]c3ccccc3c2=O)CC1	-3%	3%[2.33 µM]	x	-3%	47%	u
COc1cccc(C(=O)Nc2ccccc2C(=O)N2CCCC2)c1	-10%	11%	x	10%	22%	u
O=C(Nc1cccc(Br)c1)Nc1nc2c(s1)CCCCCC2	-8%	-20%[59 µM]	x	x	18%[57 µM]	1%
COc1ccc(CCNC(=O)c2ccc3c(c2)N(Cc2cccc(Cl)c2)C(=O)c2ccccc2S3=O)cc1OC (stereo unspecified)	-15%	u	x	x	-13%	-12%
COc1cccc(CNC(=O)c2ccc(NC(=O)CC3SC(N4CCCC4)=NC3=O)cc2)c1 (stereo unspecified)	-6%	20%[12.7 µM]	-4%	x	25%	-8%
CC(=O)c1cnc(-c2ccccn2)s1	-10%	32µM*	17%	-28%	-18%	-11%
N#CC1C(=O)NC(c2ccccc2)=CC1c1ccccc1 (stereo unspecified)	-19%	x	x	x	17%[57 µM]	x
O=C(COc1ccc2oc(-c3ccco3)cc(=O)c2c1)N1CCCCC1	-2%[11.4 µM]	u	3%[11.4 µM]	17%	u	50µM*
Cc1nc(NCc2ccco2)c2c(C)c(C)sc2n1	3.2µM*	8.9µM*	x	-28%	u	28µM*
O=C(CN1CCc2ccccc21)NCc1ccccc1Cl	u	71µM*	-8%	12%	-9%	-37%
Cc1cccc(NC(=O)CCC(=O)N/N=C/c2cc([N+](=O)[O-])ccc2O)c1	-19%	11%	10%	13%	u	1%
O=C(Nc1cccc(N2C(=O)C=CC2=O)c1)c1cccs1	x	u	28µM*	x	x	u
SMILES	JMJD2A Tudor	G9a inh	L3MBTL1 inh	Sfp PPTase inh	HP1b binding inh	BAZ2B block
Cc1ccc(C(=O)C2=C(O)C(=O)N(Cc3cccnc3)C2c2ccc(Br)cc2)o1 (stereo unspecified)	-20%	u	x	12%	8%	-1%
COC(=O)c1cnc(N2CCN(c3ccc(OC)cc3)CC2)c2ccccc12	25µM*	13µM*	x	x	-13%[57 µM]	22µM*
O=C(O)c1c2c(nc3ccccc13)/C(=C/c1ccc(OC(F)F)cc1)CCC2	1%	u	x	-9%	25%	-2%
CCCCN(C(=O)c1ccc(S(=O)(=O)N2CCC(C)CC2)cc1)C1CCS(=O)(=O)C1 (stereo unspecified)	-13%	-1%	-1%	x	34%	7%
CCCCc1n[nH]c(=S)n1Cc1ccccc1	4µM*	u	3%[11.4 µM]	9%	8%	-27%
CCOc1ccc(C(=O)N/N=C/c2cccc3cccnc23)cc1	79µM*	22%[59 µM]	u	-8%	24%	20µM*
CCCCOC(=O)n1c(=S)oc2cc(Cl)ccc21	-18%	-1%[0.501 µM]	8%	56µM*	-10%	1%
C=CCN(c1ccccc1)S(=O)(=O)c1cccc(C(=O)NNC(=O)c2ccccc2O)c1	89µM*	31%	-1%	x	4%	-10%
CCCC(O)c1nc2ccccc2n1CCCOc1ccc(Cl)cc1 (stereo unspecified)	-8%	-44%[59 µM]	x	x	42%	2%
O=C(NCc1ccccc1)c1ccc(Br)o1	-18%	-18%	2%	-5%	19%	3%
CN(Cc1ccccc1)C(=O)CN1C(=O)CSc2ccc(S(=O)(=O)N3CCOCC3)cc21	-19%	0%[59 µM]	x	x	-15%	5%
CC1(C)CC(=O)c2cc(-c3nc(-c4ccc(Cl)cc4)cs3)c(=O)n(-c3ccc(Cl)cc3)c2C1	-1%	-1%[59 µM]	x	x	40%	7%
CC1=C(C(=O)Nc2cccc(C(F)(F)F)c2)C(c2ccccn2)n2ncnc2N1 (stereo unspecified)	50µM*	20µM*	x	x	5%[57 µM]	u
COc1cc(/C=N/N2CCN(Cc3ccc(Cl)cc3)CC2)ccc1OC(C)=O	45µM*	x	-22%	8%	u	56µM*
CCOc1cc(/C=C/C(=O)O)ccc1OCc1ccccc1	2%	-32%	x	7%	46%	x
COCC(C)NC(=O)NC(=O)c1ccc(Cl)cc1 (stereo unspecified)	9%	18%[59 µM]	4%	10%	30%	9%
CCCN(Cc1cccs1)C(=O)Nc1ccccc1C	40%	-25%[59 µM]	x	x	78%	4%
O=C(CCCc1ccccc1)Nc1ccnn1C1CCN(Cc2ccccn2)CC1	-10%	79µM*	x	1%	24%	u
CCCn1cc(S(=O)(=O)c2ccc(Cl)cc2)c(=O)c2cc(OC)ccc21	22µM*	2%	x	5%	20%	u
